# From PubChem BioAssay (Tox21)
# Records with an inconclusive call do not appear. Entries that show only a call come without a potency. The source made the active and inactive calls. The call rests on the fitted dose curve; in most records, active means well fitted activation curve with a large enough effect in the repeat runs; inconclusive means weak or mixed curves; inactive means flat fitted curve, though single readings scatter.
# Assay: Caspase-3/7 induction in HepG2 cells by small molecules, qHTS assay (AID 1346978); further: nearly all actives have a fitted effect of over 15% in size
# Conditions: HepG2 caspase-3/7 activation, Caspase-Glo luminescence, 17 h; series mostly up to 92.4 µM
# Excerpt: National Center for Advancing Translational Sciences [NCATS] NIH Chemical Genomics Center [NCGC] U.S. Environmental Protection Agency [EPA] National Institutes of Environmental Health Sciences [NIEHS] National Toxicology Program [NTP] Assay overview: Apoptosis is a process of programmed cell death and plays a central role in the development of multicellular organisms. It is a highly regulated process and induces cell death by activating caspases, which are the members of cysteine aspartic acid-specific protease (caspase) family. Caspases involved in apoptosis are classified by their mechanism of action as initiator caspases (caspase-2, -8, -9 and -10) and executioner caspases (caspase-3, -6, and -7). Inhibition of apoptosis results in number of cancers, autoimmune diseases, inflammatory diseases and viral infection. To identify small molecule compounds that induce apoptosis, a homogeneous, luminescent Caspase-Glo 3/7 assay was used. Wild type HepG2 cells were used to screen Tox21 libraries for identifying caspase-3/7 activity inducers.
# Assay Protocol Summary: HepG2 cells were dispensed at 2,000 per well in 5uL of culture medium into white solid bottom 1536-well plates (Corning Life Sciences, Corning, NY) using a Multidrop Combi (Thermo Scientific, Waltham, MA) dispenser. The assay plates were incubated at 37 C and 5% CO2 for 5hr, and then 23nL of compounds dissolved in DMSO and positive control were transferred using a Pintool station (Wako, San Diego, CA). The assay plates were incubated at 37C and 5% CO2 for 17hr. For caspase-3/7 activity read, 4uL of Caspase-Glo 3/7 reagent (Promega Corporation, Madison, WI) was added to each well of the assay plates using Flying Reagent Dispenser (FRD, Aurora Discovery, San Diego, CA) and incubated the assay plates at room temperature for 30min. The luminescence signal was quantified using a ViewLux plate reader (Perkin Elmer, Shelton, CT).
row,SMILES,Potency
1,CC(C)COP(=O)(OCC(C)C)OCC(C)C,inactive
2,CCOP(=S)(OCC)SCSc1ccc(Cl)cc1,inactive
3,COc1cc(OC)nc(Sc2cccc(Cl)c2C(=O)O)n1,inactive
4,CC(C)(C)C(=O)C(Oc1ccc(Cl)cc1)n1cncn1 (stereo not given),inactive
5,CCC(Cl)[N+](=O)[O-] (stereo not given),inactive
6,CN1C(=S)CN=C(c2ccccc2)c2cc(Cl)ccc21,inactive
7,Fc1ccc(C2(Cn3cncn3)OC2c2ccccc2Cl)cc1 (stereo not given),inactive
8,CN(N=O)C(N)=O,inactive
9,CCOP(=S)(OCC)Oc1cc(-c2ccccc2)on1,inactive
10,Cc1ncsc1CCCl,inactive
11,COP(=S)(OC)Oc1c(Cl)cc(C)cc1Cl,inactive
12,C[C@]12CC[C@H]3[C@@H](CCC4=CC(=O)CC[C@@]43C)[C@@H]1CC[C@@H]2C(=O)O,inactive
13,O=[N+]([O-])c1cc(Cl)c(Cl)c(Cl)c1,inactive
14,CCC(=O)c1ccccc1,inactive
15,CNC(=O)O/N=C(\C)SC,inactive
16,OC(Cn1cncn1)(c1ccc(F)cc1)c1ccccc1F (stereo not given),inactive
17,CC1(C(=O)Nc2ccc(O)c(Cl)c2Cl)CCCCC1,inactive
18,O=[N+]([O-])c1cccc(O)c1,inactive
19,O=C(O)c1cccc(Cl)c1,inactive
20,Nc1n[nH]c(N)n1,inactive

row,SMILES,Potency
1,CNNC,inactive
2,CN/C(=N\[N+](=O)[O-])NCC1CCOC1 (stereo not given),inactive
3,O=C(CCN1CC1)OCC(CO)(COC(=O)CCN1CC1)COC(=O)CCN1CC1,inactive
4,O=C1OC(c2ccc(O)c(S(=O)(=O)O)c2)(c2ccc(O)c(S(=O)(=O)O)c2)c2c(Br)c(Br)c(Br)c(Br)c21,inactive
5,Cc1coc2c1CCC(C)C2 (stereo not given),inactive
6,CC1(C)COP(Oc2ccccc2)OC1,inactive
7,O=C(Nc1ccccc1)c1ccccc1I,inactive
8,O=C(O)c1ccc2[nH]cc(CCCCN3CC=C(c4ccccc4)CC3)c2c1,inactive
9,O=[N+]([O-])c1ccc2c3c(cccc13)CC2,inactive
10,CCOC(=O)/C=C(C)/C=C/C[C@@H](C)CCCC(C)C,inactive
11,COc1cc(OC)nc(NC(=O)NS(=O)(=O)c2ncccc2C(=O)N(C)C)n1,inactive
12,CCOP(=S)(OCC)Oc1nc(Cl)n(C(C)C)n1,inactive
13,Fc1cc(Br)ccc1CBr,inactive
14,O=[N+]([O-])c1ccc(CBr)cc1,inactive
15,CCOP(=S)(Oc1cnc(C(C)(C)C)nc1)OC(C)C (stereo not given),inactive
16,COC(=O)COc1ccc(Cl)cc1Cl,inactive
17,COC(=O)C(c1ccccc1)C1CCCCN1 (stereo not given),inactive
18,Cc1nnc2n1-c1sc(CCC(=O)N3CCOCC3)cc1C(c1ccccc1Cl)=NC2,inactive
19,O=C(N[C@H]1CN2CCC1CC2)c1cc2ccoc2cn1,inactive
20,CCN(CC)CCOC(=O)C(C)(c1ccccc1)c1ccccc1,inactive
